Test results from PubChem BioAssay (NCI).
“And” between values parts separate entries of the source, which are not always exact repeats. Equal entries are not always repeated. About 83,000 compounds went through this panel and 20% of them were active in at least one assay; those are over-represented in the sample as a whole.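 Cell lines were cultured in 96-well plates, exposed to a single compound concentration, and assessed for percent growth 48 hours later.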 Values without a mark were called inactive. The source made the active and inactive calls. Rule for the calls: active = growth percent below 10; inactive = the rest.

What follows are compounds tested on MDA-MB-468 breast (assay: NCI-60 one-dose screen, 48 h (100 = growth as untreated, 0 = no growth, -100 = all killed)). Conditions: 10 µM unless noted.

SMILES | growth
O=C(Nc1ccc(N2CCOCC2)cc1)Nc1ccc2c(ccn2C(=O)c2cccc(F)c2)c1 | 27.5%
Fc1cc(-c2cnc3nonc3n2)c(Cl)cc1Cl | 61.8%
C=C1C(=O)O[C@H]2[C@H]1CC/C(COC(=O)N[C@@H](Cc1c[nH]c3ccccc13)C(=O)OC)=C\CC[C@@]1(C)O[C@@H]21 | -16.4% (active)
Cc1ccc(CN2CCC(C(=O)Nc3ccc(-c4cc5ccccc5[nH]4)cc3)CC2)o1 | 5.26% (active)
CCC(CCC(C)C1CCC2C3CC=C4CC(O)CCC4(C)C3CCC12C)C(C)C (stereo not given) (tested in a mixture with another compound) | 114%
CCOC(=O)Nc1nc2ccc(SCC(C)C)cc2s1 | 2.1% (active)
C#CCOc1ccc(C2=NN(CCCC)C3N=C(Cl)c4ncn(CCCC)c4N23)cc1OCC#C (stereo not given) | 80.4%
C=C1C(=O)O[C@H]2[C@H]1CC/C(C=Nc1c(N)cc(C(F)(F)F)cc1Br)=C\CC[C@@]1(C)O[C@@H]21 | -16.6% (active)
Cc1cc(O)c(C(C)C)cc1Cl | 114%
COc1ccc(-c2cc(-c3ccc(Nc4nc(Nc5ccccc5)nc(Nc5ccc(Cl)cc5)n4)cc3)nc(N)c2C#N)cc1 | -31.1% (active)
O=C(COCc1c(-c2ccccc2)no[n+]1[O-])Nc1nc(-c2ccc(Cl)cc2)cs1 | 100%
CSCCC(C(=O)O)N1C(=O)/C(=C/c2ccc(O)c(O)c2)SC1=S (stereo not given) | 100%
C#Cc1ccccc1NC(=O)c1sc2nc3c(cc2c1N)CCCCCC3 | 73.5%
C/C(=C(\c1ccc(OCCN2CCOCC2)cc1)c1ccc(OC(=O)C2CCCCC2)cc1)c1ccc(Cl)cc1 | 79.2%
CC(C)(C)c1cc(NC(=O)Nc2ccc(-c3cn4c5c(sc4n3)CCc3c[nH]cc3-5)cc2)no1 | 22.6%
O=C1C=C[C@H](O)[C@@]2(CO)O[C@@H]12 | 54.5%
CC[C@]1(O)C[C@@H]2CN(Cc3c([nH]c4ccccc34)[C@@](C(=O)OC)(c3cc4c(cc3OC)N(C)[C@H]3[C@@](O)(C(=O)OC)[C@H](OC(C)=O)[C@]5(CC)[C@@H]6C[C@@H]6CN6CC[C@]43[C@@H]65)C2)C1 | 8.25% (active)
NS(=O)(=O)c1ccc(Nc2nc(N/N=C/c3ccc(F)cc3)nc(Nc3ccccc3)n2)cc1 | 54.1%
CCc1ccc(CNc2ccc(N3CCOCC3)c(C(=O)O)c2)cc1 | 101%
O=C(N/N=C/c1ccc([N+](=O)[O-])cc1)c1ccc2nc(-c3ccc(Cl)cc3)[nH]c2c1 | -38.9% (active)

SMILES | growth
COC(=O)CCc1c(/C=C2\N=C(c3ccc[nH]3)C=C2OC)[nH]c(C)c1C(=O)OCc1ccccc1 | 28.5%
O=C(CN1CCN(c2cccc(Cl)c2)CC1)N1CCN(c2nnc(-c3ccc(Cl)cc3)c(-c3ccc(Cl)cc3)n2)CC1 | 97.5%
CCCCC[C@H]1C/C=C2/C(=O)C=C[C@@H]2C/C=C\CCCC(=O)O1 | -50.6% (active)
NS(=O)(=O)c1ccc(CN2C(=O)c3cccc4cccc(c34)C2=O)cc1 | 98.2%
CCCCOC(=O)c1cc(O)c(O)c(O)c1 | 96.5%
CSc1nccc(-c2c(-c3ccc(F)c(OCc4ccc(F)cc4)c3)nc3sccn23)n1 | 23.3%
COC(=O)CCCNC(=O)C(=O)c1c(O)c(O)c(C(C)C)c2cc(C)c(-c3c(C)cc4c(C(C)C)c(O)c(O)c(C(=O)C(=O)NCCCC(=O)OC)c4c3O)c(O)c12 | -1.3% (active)
Cc1nn(-c2ccccc2)c2c1C(c1ccc([N+](=O)[O-])cc1)C(C#N)=C(N)O2 (stereo not given) | 108%
CN(C)/N=C/c1ccccc1O | 97.8%
O=C1C(=O)/C(=C/c2ccccc2)CCCCCC/C1=C/c1ccccc1 | 65.7%
O=C(c1cccc(N2CCOCC2)n1)c1c[nH]c2ccccc12 | 89.5%
CCOC(=O)c1nn(C2CCCCO2)c2ccc(NC(=O)Cn3nnc4ccccc43)cc12 (stereo not given) | 105%
COc1cc(-c2nn(-c3ccc(NC(=O)c4cc(Cl)cc(Cl)c4)cc3)cc2-c2ccncc2)ccc1Cl | 89.2%
CCCCCCCCCCCCOC(=O)/C=C\C(=O)NC(N)=O | 82.1%
CC(=O)Nc1ccc(S(N)(=O)=O)cc1 | 100% and 97.2%
CC1(C)CC[C@]23CC[C@]4(C)[C@H](CC[C@@H]5[C@@]6(C)CCCNC(C)(C)[C@@H]6CC[C@]54C)[C@H]2[C@H]1OC3 | -50.5% (active)
O=C1C=CC(=CC=C2C=CN(CCCCCCCCCCCO)C=C2)C=C1 | -37.4% (active)
CCN(CCC#N)c1ccccc1 | 118%
O=C(Cn1cc(COc2ncnc3c2cnn3-c2ccccc2)nn1)Nc1cccc2ccccc12 | 86.5%
O=C(Nc1ccc(Cl)c(C(F)(F)F)c1)c1ccc(Nc2ccc(Cl)nn2)cc1 | 41.3%
